PKM2 act – increases activity of human pyruvate kinase M2; purified PKM2, Kinase-Glo ATP luminescence, activation; response scale: 0% is enzyme alone, no compound; AID 1631; actives 0.34% (n = 260,000); P14618; Potency, µM (top dose mostly 57.5 µM), inactives show top-dose activation, hits mostly activators; note: nearly all actives have a fitted effect of over 55% in size
Target sequence (P14618 whole entry, looked up): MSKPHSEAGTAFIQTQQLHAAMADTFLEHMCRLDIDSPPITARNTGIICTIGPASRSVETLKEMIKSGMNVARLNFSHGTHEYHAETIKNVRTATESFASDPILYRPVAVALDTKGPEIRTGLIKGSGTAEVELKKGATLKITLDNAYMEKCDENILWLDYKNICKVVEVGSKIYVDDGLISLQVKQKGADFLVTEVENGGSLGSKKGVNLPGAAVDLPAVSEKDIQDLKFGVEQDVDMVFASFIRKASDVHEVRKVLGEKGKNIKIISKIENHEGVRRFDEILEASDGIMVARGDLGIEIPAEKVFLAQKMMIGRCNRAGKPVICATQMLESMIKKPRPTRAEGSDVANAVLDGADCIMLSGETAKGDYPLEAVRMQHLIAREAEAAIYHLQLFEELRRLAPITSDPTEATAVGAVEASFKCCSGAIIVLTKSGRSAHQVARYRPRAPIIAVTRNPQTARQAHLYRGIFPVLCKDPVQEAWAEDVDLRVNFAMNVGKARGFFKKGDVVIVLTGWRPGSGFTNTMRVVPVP
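Purified hPK-M2 (>95%) run at intermediate activity with 0.1 mM ADP and 0.5 mM PEP in 50 mM imidazole pH 7.2, KCl, MgCl2; 1 h room temperature. ATP formed read by Kinase-Glo luminescence; normalized to uninhibited and no-enzyme controls.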
TrxR1 substrate – is turned over as a substrate by rat TrxR1. AID 588456. Potency, µM (titrated, usually from 114 µM), inactives show at the top dose activity change, negative = substrate turnover. actives 0.01% (n = 390,000). purified TrxR1 substrate turnover, NADPH consumption readout; note: nearly all actives have a fitted effect of over 50% in size
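Rat TrxR1, dispensed at 90 nM, was prereduced with 400 uM NADPH (final) for 5 min at ~22 deg C, then incubated with compound 15 min before 400 uM selenite. A first-read NADPH fluorescence drop versus no-compound background flagged substrates.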
Anesthetic bind – candidate novel general anesthetic via apoferritin binding; P02791; apoferritin/1-aminoanthracene competitive binding, fluorescence; Potency, µM (doses to about 77.5 µM), for inactives: at the top dose activity change, negative = displacement, most hits filed as inhibitors; actives 0.074% (n = 350,000); note: nearly all actives have a fitted effect of over 20% in size
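Steps: apoferritin (10 uM) was premixed with half-saturated 1-AMA in PBS, compounds were pin-transferred, plates stood 10 min at room temperature, fluorescence was read at 380/535 nm, and curves were fitted with a Hill equation.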
IDH1 R132H inh – blocks human mutant IDH1 R132H enzyme; actives 0.093% (n = 390,000); O75874; IDH1-R132H enzyme, NADPH consumption, diaphorase/resazurin fluorescence; Potency, µM (highest dose often 76.6 µM), without a hit: at the top dose activity change, negative = inhibition, usual class: inhibitors; note: nearly all actives have a fitted effect of over 65% in size
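IDH1-R132H (0.5 ug/mL) preincubated 30 min with compound, then NADPH (0.016 mM) and alpha-KG (2 mM) added; 80 min at RT, pH 7.5. Remaining NADPH coupled via diaphorase/resazurin to fluorescence (540/590 nm); concentration-response curves normalized to no-enzyme control.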
GALK inhibitor – blocks human galactokinase activity | Potency, µM (titrated, usually from 57.5 µM), for the others: top-dose activity change, negative = inhibition, hits mostly inhibitors | actives 0.007% (n = 270,000) | AID 1868 | Purified GALK, Kinase-Glo residual ATP luminescence | P51570
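Kinase-Glo Plus luminescence measured ATP left after a 1 h room-temperature reaction. The reaction used 5 nM GALK, 100 uM galactose and 35 uM ATP at pH 8.0 (20 mM HEPES, 5 mM MgCl2, 60 mM NaCl, 1 mM DTT, 0.01% BSA).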
rTrxR1 inhibitor – inhibitors of rat thioredoxin reductase 1. O89049. recombinant rTrxR1, NADPH fluorescence consumption, selenite substrate. Potency, µM (highest dose often 114 µM), inactives show at the highest dose activity change, negative = inhibition, usual class: inhibitors. actives 1% (n = 390,000). AID 588453; note: nearly all actives have a fitted effect of over 65% in size
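Rat TrxR1 (90 nM in the dispensed reagent) was pre-reduced with 400 uM NADPH for 5 min at room temperature, then incubated with compound for 15 min. After 400 uM selenite was added, NADPH fluorescence (Ex 340/Em 450 nm) was followed for 8 min.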
The depositor's hits bear a star; [ ] = dose if it differs, or a comment. The list is not random: actives were taken first. Their share in the collection is about 1.3%. Calls come from the whole dose curve; as a rule, active = well fitted curve in the direction sought with a large enough effect; inconclusive = small, poorly fitted or top-dose-only effect, or another doubt; inactive = no such curve, though single readings can be large; an effect the other way counts as inactive or inconclusive. % is set by controls: 0 for no effect and ±100 for the full control effect; potency is the fitted concentration of half-maximal effect.

Cc1cc(NC(=O)CN(C)S(=O)(=O)c2ccc3c(c2)CCCC(=O)N3)ccc1Br was read as TrxR1 substrate 2%, Anesthetic bind 0%, IDH1 R132H inh -13% and rTrxR1 inhibitor 19%.
Screening CCS(=O)(=O)c1ncc(Cl)c(C(=O)Nc2ccc(S(=O)(=O)N(C)c3ccccc3)cc2)n1 returned TrxR1 substrate 2%, Anesthetic bind -35%, IDH1 R132H inh -2%, GALK inhibitor -12% and rTrxR1 inhibitor 2.8µM*.
Screening CCN(C(=O)COC(=O)/C=C/c1ccc(F)cc1)C1CCCCC1 returned TrxR1 substrate -3%, IDH1 R132H inh -3% and rTrxR1 inhibitor 4%.
For O=C(CSC1=Nc2ccccc2N=C(c2ccc(F)cc2)C1)NCc1ccccc1 the results were TrxR1 substrate -11%[57.1 µM], Anesthetic bind 2%, IDH1 R132H inh -6% and rTrxR1 inhibitor -10%[57.1 µM].
For COc1cc(C2Nc3cccc4cccc(c34)N2)cc(OC)c1OC(C)=O the results were PKM2 act 9%, TrxR1 substrate -11%, Anesthetic bind 8%, IDH1 R132H inh 9%, GALK inhibitor 0% and rTrxR1 inhibitor 35µM*.
`CC(C)OC(=O)CN1C(=O)S/C(=C/c2ccc(N3CCCCC3)o2)C1=O` gave PKM2 act 18%, TrxR1 substrate -1%, Anesthetic bind inconclusive, IDH1 R132H inh 1%, GALK inhibitor -3% and rTrxR1 inhibitor inconclusive.
`O=C(CCN1CCN(c2ccccc2)CC1)c1ccc(Cl)cc1` gave TrxR1 substrate -6%, Anesthetic bind -6%, IDH1 R132H inh 2%, GALK inhibitor -4% and rTrxR1 inhibitor 1.6µM*.
For CS(=O)(=O)c1oc(-c2ccc(F)cc2)nc1S(=O)(=O)c1ccc(Cl)cc1 the results were TrxR1 substrate 11%, Anesthetic bind -11%, IDH1 R132H inh -11% and rTrxR1 inhibitor 0.5µM*.
`Nc1ccc2oc(Cc3ccc(Cl)cc3)nc2c1` gave TrxR1 substrate 1%, Anesthetic bind -5% and rTrxR1 inhibitor 50µM*.
Screening Cc1nc([N+](=O)[O-])c(Br)n1CC(=O)c1ccc(Cl)cc1 returned PKM2 act 1%, TrxR1 substrate 11%[57.1 µM], Anesthetic bind -21%, IDH1 R132H inh -2%, GALK inhibitor 0% and rTrxR1 inhibitor 2.5µM*.
CCOC(=O)/C=C/C(=O)OCC(=O)NCc1ccccc1 was read as PKM2 act 3%, TrxR1 substrate 3%, Anesthetic bind 5%, IDH1 R132H inh 15%, GALK inhibitor 0% and rTrxR1 inhibitor 25µM*.
For CCCSc1nc(NCc2ccco2)c2c3c(sc2n1)COC(C)(C)C3 the results were PKM2 act 0%, TrxR1 substrate -10%, Anesthetic bind inconclusive, IDH1 R132H inh 2%, GALK inhibitor 0% and rTrxR1 inhibitor 45µM*.
`CCN(CCO)C1CC(=O)N(c2ccccc2C)C1=O` (configuration not stated) gave PKM2 act inconclusive, TrxR1 substrate 0%, Anesthetic bind 0%, IDH1 R132H inh 0%, GALK inhibitor 0% and rTrxR1 inhibitor 50µM*.
Cc1ccc(C)c(S(=O)(=O)ON2C(=O)c3ccccc3C2=O)c1 was read as PKM2 act 17%, TrxR1 substrate 24%, Anesthetic bind -4%, IDH1 R132H inh 24%, GALK inhibitor -5% and rTrxR1 inhibitor 3.2µM*.
For CCc1cccc(NC(=O)COC(=O)c2cn(CC)c3nc(C)ccc3c2=O)c1 the results were TrxR1 substrate 2%, Anesthetic bind inconclusive, IDH1 R132H inh 4% and rTrxR1 inhibitor 14%.

Screening results deposited in PubChem BioAssay by National Center for Advancing Translational Sciences (NCATS).
